Values joined by “and” are separate entries in the source; they are usually repeats but may differ in a detail not shown here. Equal entries are not always repeated. Inconclusive results are not listed. Some compounds were tested as several samples or in several runs, with calls that do not always agree. Active and inactive are the calls of the source. Unless noted, the call rests on the fitted dose curve.
Tests used:
[1] = target: Gonadotropin-releasing hormone receptor (Homo sapiens) (UniProt P30968); test: Human gonadotropin-releasing hormone receptor (GnRHR) small molecule agonists, calcium flux assay in GnRHR-HEK293 cells (AID 1920063); further: nearly all actives have a fitted effect of over 35% in size; further: potency means the concentration at half of the fitted maximal effect
Summary of the method: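 Tox21-format agonist screen using human GnRHR-expressing HEK293 cells and a fluorescent calcium dye; kinetic 3-min fluorescence reading after compound addition, 15-point concentration series run in triplicate.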

[2] = target: KiSS-1 receptor (Homo sapiens) (UniProt Q969F8); test: Human kisspeptin (KISS1R) small molecule agonists, calcium flux assay in KISS1R-HEK293 cells (AID 1920064; active means well fitted activation curve with a large enough effect in the repeat runs)
Summary of the method: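 Intracellular calcium mobilization in KISS1R-HEK293 cells was recorded by fluorescence (Ex/Em 480/540) for 3 min following compound addition to cells pre-loaded 1 h with calcium dye.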

[3] = G protein-coupled receptor (GPCR) small molecule agonists, calcium flux assay: HEK293 wild type cell line counter screen (AID 1920065)
Summary of the method: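 In this agonist-mode screen, ATP is the positive control and DMSO the vehicle. Cells grow 18 h before a 1 h dye incubation at 37 C; signal is taken at Ex/Em 480/540 over 3 min.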

[4] = p53 small molecule agonists, cell-based qHTS assay with human liver microsomes (AID 1963577);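 further: p53 response element beta-lactamase reporter cells with liver microsomes plus NADPH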
Summary of the method: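 In this qHTS, p53 response-element beta-lactamase cells receive test compound together with a microsome/NADPH activating system (0.5 mg/mL final each) and are incubated 16 h at 37 C before LiveBLAzer fluorescence detection.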

[5] = p53 small molecule agonists, cell-based qHTS assay with rat liver microsomes (AID 1963578)
Summary of the method: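 Agonist mode in p53RE-bla reporter cells, with compounds co-incubated 16 h at 37 C alongside 0.5 mg/mL rat liver microsomes and 0.5 mg/mL NADPH (final), followed by a 2 h LiveBLAzer detection step.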

[6] = p53 small molecule agonists, cell-based qHTS assay with human liver microsomes: qHTS cell viability counter screen (AID 1963579); further: nearly all actives have a fitted effect of over 45% in size; further: potency means the concentration at half of the fitted maximal effect
Summary of the method: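 Metabolically activated exposure: compounds, human liver microsomes and NADPH (0.5 mg/mL final apiece) were added to p53RE-bla cells seeded 5 h earlier, left 16 h at 37 C, and then assessed for viability by CellTiter-Glo luminescence.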

[7] = p53 small molecule agonists, cell-based qHTS assay (AID 1963582; active means well fitted activation curve with a large enough effect in the signal ratio in the repeat runs, not every such curve was filed as active; the % refers to the signal ratio)
Summary of the method: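 Agonist activity was scored from beta-lactamase FRET fluorescence in p53RE-bla cells treated 16 h at 37 C with compounds in DMSO, substrate incubation being 2 h at room temperature.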

[8] = target: 5-hydroxytryptamine receptor 2A (Homo sapiens) (UniProt P28223); test: 5-hydroxytryptamine receptor 2A (HTR2A) small molecule antagonists, cell-based qHTS assay (AID 1963586); further: nearly all actives have a fitted effect of over 45% in size; further: potency means the concentration at half of the fitted maximal effect
Summary of the method: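 Antagonist-mode intracellular calcium assay: DOI (4 nM) added after 5 min compound pre-incubation at room temperature to dye-loaded HTR2A-CHO cells. Fluorescence followed for 3 min, sampled every second.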

[9] = target: 5-hydroxytryptamine receptor 2A (Homo sapiens) (UniProt P28223); test: 5-hydroxytryptamine receptor 2A (HTR2A) small molecule agonists, cell-based qHTS assay (AID 1963587); further: nearly all actives have a fitted effect of over 30% in size; further: potency means the concentration at half of the fitted maximal effect
Summary of the method: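 Kinetic calcium-flux fluorescence (2 min, 1 sec intervals) after compound addition in agonist mode. HTR2A-CHO cells were cultured 18 h, then dye-loaded 1 h at 37 C.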

[10] = target: Muscarinic acetylcholine receptor M1 (Homo sapiens) (UniProt P11229); test: Cholinergic receptor muscarinic 1 (CHRM1) small molecule antagonists, cell-based qHTS assay (AID 1963588); further: nearly all actives have a fitted effect of over 40% in size; further: potency means the concentration at half of the fitted maximal effect
Summary of the method: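 CHRM1-CHO calcium-flux assay, antagonist mode. Cells were seeded 18 h, dye-loaded 1 h at 37 C and given compound for 5 min at RT, then acetylcholine was added at 50nM. FDSS fluorescence was read 3 min; 15 concentrations, three runs.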

[11] = target: Beta-2 adrenergic receptor (Homo sapiens) (UniProt P07550); test: Adrenergic beta2 receptor (ADRB2) small molecule antagonists, cell-based qHTS assay (AID 1963592); further: nearly all actives have a fitted effect of over 50% in size; further: potency means the concentration at half of the fitted maximal effect; on activity change, negative = inhibition: series mostly up to about 92 µM
Summary of the method: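 Cells (CHO, stable ADRB2 overexpression) incubated 18-20hr at 37C; compounds added from DMSO; agonist mix (1nM isoproterenol, 100uM IBMX, 25uM Ro-20-1724) added; 0.5hr RT; d2-cAMP and anti-cAMP-cryptate added; 1hr RT; 665/615 nm read.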

[12] = target: Beta-2 adrenergic receptor (Homo sapiens) (UniProt P07550); test: Adrenergic beta2 receptor (ADRB2) small molecule agonists, cell-based qHTS assay (AID 1963593);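 further: CHO cells stably overexpressing human ADRB2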
Summary of the method: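 CHO cells stably over-expressing ADRB2 were plated overnight at 37C, then dosed with compounds plus a stimulation mix containing 100uM IBMX and 25uM Ro-20-1724 for 0.5hr at room temperature. cAMP was measured by HTRF competition, 1hr.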

[13] = target: D(2) dopamine receptor (Homo sapiens) (UniProt P14416); test: Dopamine D2 receptor (DRD2) small molecule agonists, cell-based qHTS assay (AID 1963594); further: nearly all actives have a fitted effect of over 35% in size
Summary of the method: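 cAMP accumulation in DRD2-HEK293 cells measured by HTRF after 1 h detection; compounds added 10 min before NKH477 (200nM […]) forskolin-analogue stimulation, 30 min at room temperature, with Ro20-1724 present at 0.1 mM final.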

[14] = target: D(2) dopamine receptor (Homo sapiens) (UniProt P14416); test: Dopamine D2 receptor (DRD2) small molecule antagonists, cell-based qHTS assay (AID 1963595; active means well fitted inhibition curve with a large enough effect in the signal ratio in the repeat runs, with a control signal flat; the % refers to the signal ratio)
Summary of the method: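 HEK293 cells stably expressing DRD2 were preincubated with 0.1 mM Ro20-1724, then with compound for 10 min at room temperature. Cells were stimulated with 200 nM NKH477 plus 12 nM quinpirole for 30 min, and cAMP was read by HTRF.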

[15] = p53 small molecule agonists, cell-based qHTS assay with rat liver microsomes: qHTS cell viability counter screen (AID 1963580); further: nearly all actives have a fitted effect of over 45% in size; further: potency means the concentration at half of the fitted maximal effect
Summary of the method: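 HCT-116 p53RE-bla, 4,000 cells/well, 5 h pre-incubation; cpd + rat liver microsomes 0.5 mg/mL + NADPH 0.5 mg/mL (final); 16 h, 37 C; CellTiter-Glo, 30 min RT; luminescence.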

[16] = p53 small molecule agonists, cell-based qHTS assay: qHTS cell viability counter screen (AID 1963581); further: nearly all actives have a fitted effect of over 45% in size; further: potency means the concentration at half of the fitted maximal effect
Summary of the method: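 Compounds are pinned onto HCT-116 p53RE-bla cells and left 16 h at 37 C. Following the reporter FRET read, ATP is quantified by CellTiter-Glo luminescence after 30 min at room temperature.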

[17] = target: Muscarinic acetylcholine receptor M1 (Homo sapiens) (UniProt P11229); test: Cholinergic receptor muscarinic 1 (CHRM1) small molecule agonists, cell-based qHTS assay (AID 1963589); further: nearly all actives have a fitted effect of over 35% in size
Summary of the method: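 Stable CHRM1-CHO cells (human receptor) were incubated 18 h, dye-loaded for 1 h at 37 C and exposed to test compounds for agonist activity, with calcium-dependent fluorescence followed kinetically.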

[18] = cAMP Responsive Elements (CRE) small molecule antagonists, cell-based qHTS assay (AID 1963591; active means well fitted inhibition curve with a large enough effect in the signal ratio in the repeat runs, not every such curve was filed as active; the % refers to the signal ratio; further: potency means the concentration at half of the fitted maximal effect)
Summary of the method: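 qHTS in CRE-bla HEK 293T cells: compound in DMSO, then 0.25 uM NKH477 (final), 3 h at 37 °C/5% CO2; beta-lactamase FRET read-out after 2 h substrate incubation.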

[19] = cAMP Responsive Elements (CRE) small molecule agonists, cell-based qHTS assay (AID 1963590)
Summary of the method: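 FRET-based beta-lactamase readout (LiveBLAzer B/G, 2 h RT) quantified CRE activation in HEK 293T CRE-bla cells after 3 h treatment with DMSO-dissolved compounds.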
On the % scale 0 is the no-effect control and ±100 the full control effect.

Chain of 5-hydroxytryptamine receptor 2A (Homo sapiens) (P28223 whole entry, looked up): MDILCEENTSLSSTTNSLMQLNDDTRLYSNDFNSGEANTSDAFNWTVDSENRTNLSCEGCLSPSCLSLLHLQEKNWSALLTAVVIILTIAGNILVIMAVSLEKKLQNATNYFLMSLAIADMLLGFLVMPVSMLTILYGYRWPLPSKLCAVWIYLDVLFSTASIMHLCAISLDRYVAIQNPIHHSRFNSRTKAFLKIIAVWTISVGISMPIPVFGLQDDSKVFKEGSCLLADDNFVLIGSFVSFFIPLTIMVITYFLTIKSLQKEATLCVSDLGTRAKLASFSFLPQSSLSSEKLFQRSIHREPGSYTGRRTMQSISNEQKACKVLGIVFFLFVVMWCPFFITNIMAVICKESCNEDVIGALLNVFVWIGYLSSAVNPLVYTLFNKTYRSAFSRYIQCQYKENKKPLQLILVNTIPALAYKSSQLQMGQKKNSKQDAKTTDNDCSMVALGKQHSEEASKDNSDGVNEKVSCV
Chain of D(2) dopamine receptor (Homo sapiens) (P14416 whole entry, looked up): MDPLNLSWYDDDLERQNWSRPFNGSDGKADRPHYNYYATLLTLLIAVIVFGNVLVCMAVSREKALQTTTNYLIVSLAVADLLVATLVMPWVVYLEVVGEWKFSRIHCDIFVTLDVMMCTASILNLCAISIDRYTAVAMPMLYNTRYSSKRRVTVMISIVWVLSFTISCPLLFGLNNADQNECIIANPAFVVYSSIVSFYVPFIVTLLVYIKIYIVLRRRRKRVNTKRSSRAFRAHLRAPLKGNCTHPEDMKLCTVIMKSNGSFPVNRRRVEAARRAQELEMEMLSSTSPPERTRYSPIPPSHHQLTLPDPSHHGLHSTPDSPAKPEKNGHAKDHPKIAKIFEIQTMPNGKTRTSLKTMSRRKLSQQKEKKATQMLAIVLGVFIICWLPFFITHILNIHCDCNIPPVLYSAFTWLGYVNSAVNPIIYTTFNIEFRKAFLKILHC
Chain of Muscarinic acetylcholine receptor M1 (Homo sapiens) (P11229 whole entry, looked up): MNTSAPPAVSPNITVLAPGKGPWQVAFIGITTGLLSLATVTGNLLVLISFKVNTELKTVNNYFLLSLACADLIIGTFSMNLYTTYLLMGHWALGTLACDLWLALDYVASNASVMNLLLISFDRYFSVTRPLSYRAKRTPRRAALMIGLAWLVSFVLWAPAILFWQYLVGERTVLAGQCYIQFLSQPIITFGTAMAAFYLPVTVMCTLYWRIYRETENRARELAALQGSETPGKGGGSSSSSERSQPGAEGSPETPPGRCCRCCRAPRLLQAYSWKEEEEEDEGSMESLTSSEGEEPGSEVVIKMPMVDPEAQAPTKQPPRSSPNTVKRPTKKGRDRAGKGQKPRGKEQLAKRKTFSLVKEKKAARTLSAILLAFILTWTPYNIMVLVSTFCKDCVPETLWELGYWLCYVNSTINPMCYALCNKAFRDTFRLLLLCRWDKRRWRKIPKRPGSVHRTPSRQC
Chain of Gonadotropin-releasing hormone receptor (Homo sapiens) (P30968 whole entry, looked up): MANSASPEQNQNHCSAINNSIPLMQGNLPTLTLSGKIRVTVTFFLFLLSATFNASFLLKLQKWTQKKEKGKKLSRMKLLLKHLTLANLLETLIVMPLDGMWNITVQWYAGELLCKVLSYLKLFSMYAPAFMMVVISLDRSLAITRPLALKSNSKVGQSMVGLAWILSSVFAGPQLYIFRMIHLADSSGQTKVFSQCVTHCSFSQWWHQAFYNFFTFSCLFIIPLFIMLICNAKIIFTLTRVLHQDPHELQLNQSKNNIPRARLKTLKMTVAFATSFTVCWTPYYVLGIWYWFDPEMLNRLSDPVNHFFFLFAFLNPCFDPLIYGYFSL
Chain of KiSS-1 receptor (Homo sapiens) (Q969F8 whole entry, looked up): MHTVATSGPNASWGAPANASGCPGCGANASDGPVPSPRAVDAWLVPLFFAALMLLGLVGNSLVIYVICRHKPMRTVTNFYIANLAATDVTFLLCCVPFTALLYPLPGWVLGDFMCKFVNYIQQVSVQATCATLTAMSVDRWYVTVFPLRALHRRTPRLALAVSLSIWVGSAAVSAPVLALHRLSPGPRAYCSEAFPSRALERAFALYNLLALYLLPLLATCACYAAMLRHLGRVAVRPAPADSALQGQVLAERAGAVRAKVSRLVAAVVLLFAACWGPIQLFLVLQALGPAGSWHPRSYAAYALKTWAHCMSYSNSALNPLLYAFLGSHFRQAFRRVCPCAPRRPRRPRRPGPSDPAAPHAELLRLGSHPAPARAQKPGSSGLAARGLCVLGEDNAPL
Chain of Beta-2 adrenergic receptor (Homo sapiens) (P07550 whole entry, looked up): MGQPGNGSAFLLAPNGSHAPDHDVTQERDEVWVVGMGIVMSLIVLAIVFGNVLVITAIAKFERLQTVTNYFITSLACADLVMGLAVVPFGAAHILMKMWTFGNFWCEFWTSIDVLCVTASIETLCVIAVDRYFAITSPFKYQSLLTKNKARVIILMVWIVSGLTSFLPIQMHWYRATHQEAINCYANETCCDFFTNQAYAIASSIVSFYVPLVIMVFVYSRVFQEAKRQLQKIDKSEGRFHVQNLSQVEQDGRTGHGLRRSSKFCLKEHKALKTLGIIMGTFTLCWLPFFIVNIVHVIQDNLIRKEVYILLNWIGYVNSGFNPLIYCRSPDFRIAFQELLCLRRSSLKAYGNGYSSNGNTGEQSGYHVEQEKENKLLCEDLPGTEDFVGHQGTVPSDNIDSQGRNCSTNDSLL

CC1(C)[C@@H](O)CC[C@]2(C)[C@H]3C(=O)C=C4[C@@H]5C[C@@](C)(C(=O)O)CC[C@]5(C)CC[C@@]4(C)[C@]3(C)CC[C@@H]12
inactive: Potency [2] | Potency [3] | Potency [4] | Potency [5] | Potency [7] | Potency [8] | Potency [10] | Potency [11] | Potency [12] | Potency [13] | Potency [14]
active: Potency [1] 34.3 µM | Potency [6] 32 µM | Potency [9] 48.4 µM

COc1cc(/C=C/c2ccccc2)oc(=O)c1
inactive: Potency [1] | Potency [2] | Potency [3] | Potency [4] | Potency [5] | Potency [6] | Potency [15] | Potency [16] | Potency [8] | Potency [9] | Potency [10] | Potency [17] | Potency [13] | Potency [14]

O=CC=C(c1ccccc1)c1ccccc1
active: Potency [18] 24.5 µM
inactive: Potency [1] | Potency [2] | Potency [3] | Potency [4] | Potency [5] | Potency [15] | Potency [16] | Potency [10] | Potency [17] | Potency [11] | Potency [12] | Potency [13]

CCCCCCCCC(CCCCCC)C(=O)O (stereo not given)
inactive: Potency [1] | Potency [2] | Potency [3] | Potency [4] | Potency [6] | Potency [16] | Potency [7] | Potency [8] | Potency [9] | Potency [10] | Potency [17] | Potency [19] | Potency [18] | Potency [11] | Potency [13] | Potency [14]

Cc1cccc(N(C)C(=S)Oc2ccc3c(c2)C2CCC3C2)c1 (stereo not given)
inactive: Potency [1] | Potency [2] | Potency [3] | Potency [6] | Potency [15] | Potency [16] | Potency [7] | Potency [9] | Potency [10] | Potency [17] | Potency [18] | Potency [11] | Potency [12] | Potency [13] | Potency [14]
active: Potency [8] 1.63 µM

O=C(O)CN(CCN(CC(=O)O)CC(=O)O)CC(=O)O
inactive: activity change [1] 0.111% [at 2.04 µM, stronger effect = higher value] | activation [2] -1.01% [at 2.72 µM] | activation [3] 0.597% [at 2.04 µM] | activation [4] -9.46% [at 2.33 µM] | activity change, negative = cytotoxicity [6] -15.2% [at 2.33 µM] | activity change, negative = cytotoxicity [16] 1.99% [at 2.33 µM] | activation [7] -4.53% [at 2.33 µM] | activity, negative = inhibition [8] -0.852% [at 2.12 µM] | activation [9] -0.659% [at 2.65 µM] | activation [17] -0.34% [at 2.72 µM] | activation [19] 0.14% [at 3.27 µM] | activity change, negative = inhibition [18] 1.65% [at 3.27 µM] | activity change, negative = inhibition [11] 4.71% [at 3.27 µM] | activation [12] 11.4% [at 3.27 µM] | activation [13] 2.74% [at 3.27 µM] | activity change, negative = inhibition [14] 8.25% [at 3.28 µM]

O=C1N=C(O)CN1/N=C/c1ccc(-c2ccc([N+](=O)[O-])cc2)o1
inactive: Potency [1] | Potency [2] | Potency [3] | Potency [6] | Potency [15] | Potency [16] | Potency [8] | Potency [9] | Potency [10] | Potency [17] | Potency [13]

CC(C)NCC(O)c1cc(O)cc(O)c1 (stereo not given)
inactive: Potency [1] | Potency [2] | Potency [3] | Potency [15] | Potency [16] | Potency [8] | Potency [9] | Potency [10] | Potency [17] | Potency [13] | Potency [14]

c1ccc(C(O[C@@H]2CCCN(CCc3ccc4c(c3)OCO4)C2)c2ccccc2)cc1
active: Potency [10] 0.119 µM | Potency [11] 48.6 µM
inactive: Potency [1] | Potency [2] | Potency [3] | Potency [5] | Potency [6] | Potency [15] | Potency [16] | Potency [17] | Potency [13] | Potency [14]

COC(=O)c1nc(Cl)c(Cl)nc1N
inactive: Potency [1] | Potency [2] | Potency [3] | Potency [4] | Potency [8] | Potency [9] | Potency [10] | Potency [17] | Potency [11] | Potency [13] | Potency [14]

CCOC(=O)c1nc(C(Cl)(Cl)Cl)n(-c2ccc(Cl)cc2Cl)n1
inactive: Potency [1] | Potency [2] | Potency [3] | Potency [6] | Potency [15] | Potency [8] | Potency [9] | Potency [13] | Potency [14]
active: Potency [18] 61.1 µM

Cc1c2ccccc2c(C)c2c1ccc1ccccc12
inactive: Potency [1] | Potency [2] | Potency [3] | Potency [4] | Potency [6] | Potency [15] | Potency [10] | Potency [17] | Potency [11] | Potency [13] | Potency [14]
10.9 µM (active) and inactive: Potency [9]

COc1cc(Cc2cnc(N)nc2N)cc(OC)c1OC
inactive: Potency [1] | Potency [2] | Potency [3] | Potency [16] | Potency [7] | Potency [8] | Potency [9] | Potency [10] | Potency [17] | Potency [19] | Potency [18] | Potency [11] | Potency [12] | Potency [13] | Potency [14]

COc1c2occc2cc2ccc(=O)oc12
inactive: Potency [1] | Potency [2] | Potency [3] | Potency [16] | Potency [7] | Potency [19] | Potency [18] | Potency [11] | Potency [12] | Potency [13] | Potency [14]

C[C@H]1O[C@@H](O[C@H]2[C@@H](O)C[C@H](O[C@H]3[C@@H](O)C[C@H](O[C@H]4CC[C@@]5(C)[C@H](CC[C@@H]6[C@@H]5C[C@@H](O)[C@]5(C)[C@@H](C7=CC(=O)OC7)CC[C@]65O)C4)O[C@@H]3C)O[C@@H]2C)C[C@H](O)[C@@H]1O
active: Potency [6] 0.0903 µM | Potency [15] 205 nM and 90.3 nM | Potency [16] 102 nM and 90.3 nM
inactive: Potency [1] | Potency [2] | Potency [3] | Potency [12] | Potency [13] | Potency [14]

Cc1nc(-c2ccccn2)ncc1C(=O)Nn1cc(C)c2cc(F)ccc21
inactive: Potency [1] | Potency [2] | Potency [3] | Potency [15] | Potency [16] | Potency [8] | Potency [9] | Potency [10] | Potency [17] | Potency [19] | Potency [18] | Potency [11] | Potency [12] | Potency [14]
